Screens: PubChem BioAssay, The Scripps Research Institute Molecular Screening Center
MOR-DOR inv ag – inverse agonist of human OPRM1-OPRD1 heterodimerization; P35372+P41143; cell-based MOR-DOR heterodimer luminescence, inverse agonism; inhibition, % at 9.3 µM; 340,000 compounds, 0.21% hits; in the data active = inhibition above about 22%, passing the limit was not always enough;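 also: 0% = cells with DMSO and 100% = wells without cells with DMSO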
Target sequence (P35372 whole entry, looked up): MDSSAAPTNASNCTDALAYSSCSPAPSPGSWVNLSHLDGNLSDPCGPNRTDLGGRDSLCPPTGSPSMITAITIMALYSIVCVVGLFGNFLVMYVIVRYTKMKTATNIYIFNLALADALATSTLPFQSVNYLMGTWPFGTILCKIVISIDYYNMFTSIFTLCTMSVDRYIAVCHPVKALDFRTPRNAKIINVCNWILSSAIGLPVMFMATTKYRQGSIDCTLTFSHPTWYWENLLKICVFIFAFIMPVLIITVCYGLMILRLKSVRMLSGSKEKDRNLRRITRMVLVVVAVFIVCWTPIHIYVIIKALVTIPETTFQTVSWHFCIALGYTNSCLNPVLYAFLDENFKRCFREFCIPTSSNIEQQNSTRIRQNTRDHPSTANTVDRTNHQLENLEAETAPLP
Target sequence (P41143 whole entry, looked up): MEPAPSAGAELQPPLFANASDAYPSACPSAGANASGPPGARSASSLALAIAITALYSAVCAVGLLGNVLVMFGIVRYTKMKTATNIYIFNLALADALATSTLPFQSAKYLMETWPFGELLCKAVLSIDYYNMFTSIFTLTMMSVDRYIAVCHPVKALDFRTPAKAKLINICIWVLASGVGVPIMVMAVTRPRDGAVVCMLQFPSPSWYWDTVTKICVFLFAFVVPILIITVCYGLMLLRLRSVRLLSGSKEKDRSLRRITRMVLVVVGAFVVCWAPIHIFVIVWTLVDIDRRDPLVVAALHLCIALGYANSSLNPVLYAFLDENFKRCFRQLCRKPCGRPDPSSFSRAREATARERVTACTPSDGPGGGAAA
HTR5A inv ag – counter-screen for OPRM1-OPRD1 inverse agonists: human HTR5A inverse agonism; P47898; HTR5A cell line, luminescence; inhibition, % at 9.3 µM; 340,000 compounds, 0.083% hits; in the data active = inhibition mostly above about 23%, no sharp cut-off; inactive = mostly below about 18%;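 also: 0% = cells with DMSO and 100% = no-cell wells with DMSO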
HTR5A ag ctr – activates human HTR5A in OPRM1-OPRD1 agonist counter-screen. P47898. HTR5A agonist assay, luminescence, cell-based. activation, % at 9.3 µM. 340,000 compounds, 0.61% hits. AID 504692; in the data active = activation mostly above about 9.5%, no sharp cut-off; inactive = mostly below about 7.6%;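 also: 0% = cells with vehicle only and 100% = reference agonist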
MOR-DOR ag-1 – agonists of human mu-delta opioid receptor heterodimerization; P35372+P41143; AID 504326; cells, OPRM1-OPRD1 heterodimerization, luminescence; 340,000 compounds, 0.3% hits; activation, % at 9.3 µM;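 also: 0% = vehicle-treated cells and 100% = reference agonist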
MOR-DOR ag-2 – promotes OPRM1-OPRD1 heterodimerization in HTR5A counter-screen | shares compounds with HTR5A ag ctr | U2OS counter-screen cells, complementation luminescence, 3 h | activation, % at 9.3 µM | 800 compounds, 13% hits | AID 504913
HTR5A ag conf – confirmation of human HTR5A agonists | shares compounds with HTR5A ag ctr | HTR5A agonist cell assay, luminescence | activation, % at 9.3 µM | 800 compounds, 17% hits | AID 504915; in the data active = activation above about 17%;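 also: 0% = cells with vehicle only and 100% = full reference agonist response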
Starred values were filed as active, the others as inactive; . = not tested or not shown. Hits are enriched below; roughly 1.1% of the tested compounds scored in any of these assays. Rule as the data show it, unless noted: active = activation above about 18%; inactive = the rest.

SMILES	MOR-DOR inv ag	HTR5A inv ag	HTR5A ag ctr	MOR-DOR ag-1	MOR-DOR ag-2	HTR5A ag conf
Cc1ccc(C(=O)c2coc3c2C(=O)C(=O)c2ccccc2-3)cc1	-73	-33	19*	13	7	7
Cc1ccc(S(=O)(=O)N(C)C)cc1NC(=O)c1cc(S(=O)(=O)N2CCCCC2)ccc1N1CCOCC1	6	12	-5	-1	.	.
CC(=O)Nc1ccc(S(=O)(=O)Nc2cccc3cccnc23)cc1	26	20	-8	-5	.	.
COc1ccc(S(=O)(=O)NC(C(=O)OCC(=O)Nc2ccc(N3CCOCC3)cc2)C(C)C)cc1 (configuration not stated)	-2	-39	16*	0	1	3
COc1ccc(NC(=O)C(=O)NCCO)cc1Cl	-3	-13	15*	1	0	-9
COc1ccccc1N1CCN(C(=O)c2ccc(Cn3c(=O)[nH]c4ccsc4c3=O)cc2)CC1	1	9	16*	0	0	12
O=C(NC(=S)Nc1ccccc1C(=O)O)c1cncc(Br)c1	13	-7	2	-3	.	.
CCOc1ccc(NC(=O)c2cc(=O)[nH]c3ccccc23)cc1	7	-44	16*	-1	21*	-1
O=C(CSc1n[nH]c(=O)n1C1CC1)Nc1ccc(F)c([N+](=O)[O-])c1	8	-39	14*	-2	51*	6
O=C1OCc2cccc3cccc1c23	1	-6	-1	0	.	.
COc1ccc(-c2cn(-c3ccc(C)c(C)c3)c(=S)[nH]2)cc1OC	4	-8	2	-1	.	.
CCCCCCCCCCOC(=O)Cn1c(COc2ccccc2OC)[n+](C)c2ccccc21	-41	-53	14*	9	37*	9
C=CCN(c1ccccc1)S(=O)(=O)c1cccc(C(=O)NC2CCN(Cc3ccccc3)CC2)c1	-10	-5	-4	2	.	.
Cc1ccc2c(NC(=S)NC(=O)c3ccccc3)cccc2n1	24	16	5	-7	.	.
CCc1cc[n+](-c2nc3ccccc3nc2C(=C=[N-])C#N)cc1	-33	-43	16*	8	2	4
N/C(Cc1ccc(Cl)cc1)=N\OC(=O)c1ccccc1	-9	4	5	2	.	.
CCNC(=O)c1ccc(-n2nc(C(F)(F)F)c3c2CCCC3)cc1	4	-79	16*	-1	1	36*
COc1ccc2oc(=O)c(C(=O)N3CCc4ccccc43)cc2c1	4	-6	15*	-1	3	6
O=C(Nc1cc(Cl)ccc1-n1cncn1)C1CC1	-31	0	-4	5	.	.
COc1ccc(C(=O)O/N=C(\N)Cc2ccc(Cl)cc2)cc1OC	-59	-10	25*	10	7	6
CCCCCC(C)NC(=S)NC(=O)c1cc(S(=O)(=O)N2CCOCC2)ccc1C (configuration not stated)	6	-23	15*	-1	1	9
CC1Cc2ccccc2N1C(=O)COC(=O)c1ccc(Cl)c(S(=O)(=O)N2CCOCC2)c1 (configuration not stated)	-3	-89	24*	1	3	-1
Cc1cccc(N2CCN(C(=O)[C@H](C)N3C(=O)C4CC=CCC4C3=O)CC2)c1C (some centres not stated)	16	-1	0	-3	.	.
CCOC(=O)c1sc(NC(=O)c2cc(-c3ccccc3C)nc3ccccc23)c(C#N)c1C	4	-4	2	-1	.	.
Cc1ccccc1OCc1n(CC(=O)OC2CC(C)CCC2C(C)C)c2ccccc2[n+]1C (configuration not stated)	-21	-51	18*	4	14	7
SMILES	MOR-DOR inv ag	HTR5A inv ag	HTR5A ag ctr	MOR-DOR ag-1	MOR-DOR ag-2	HTR5A ag conf
CC1CCC(NC(=O)c2cc3c(s2)CCCC3)CC1 (configuration not stated)	-1	14	3	0	.	.
CCN1CCc2c(sc(NC(=O)Cc3ccccc3)c2C(N)=O)C1	14	-2	2	-3	.	.
Cc1ccc(S(=O)(=O)N2CCN(C(=O)CCC(=O)Nc3ccc(Br)c(C)c3)CC2)cc1	1	-7	2	0	.	.
CCc1nnc(N2CCN(c3ncnc4c3oc3ccccc34)CC2)s1	19	-11	4	-3	.	.
COc1ccc(C(=O)Nc2cccc([N+](=O)[O-])c2)cc1Br	-51	-47	19*	12	8	0
Cc1ccc(C(=O)N/C(=C\c2cccs2)C(=O)NCCc2c[nH]c3ccccc23)cc1C	16	-44	19*	-3	2	38*
CC(Oc1cccc(F)c1)C(=O)Nc1ccc(N2CCOCC2)cc1 (configuration not stated)	1	-48	17*	0	1	0
CC1(C)Cc2c(C#N)c(N3CCN(C(=O)c4ccco4)CC3)nc(-c3ccco3)c2CS1	7	-32	18*	-1	0	5
COc1ccc(/C=C(/NC(=O)c2ccc(OC)cc2)C(=O)NCCc2c[nH]c3ccccc23)cc1	17	4	-1	-3	.	.
O=C(N/N=C1\CCCc2ccccc21)c1ccccc1[N+](=O)[O-]	-20	3	15*	3	2	15
O=S(=O)(c1ccc(S(=O)(=O)N2CCCN(Cc3ccccc3)C2)cc1)N1CCCCCC1	12	-4	15*	-2	0	3
Nc1ccc2c(c1Cl)C(=O)c1ccc(N)c(Cl)c1C2=O	16	14	-4	-3	.	.
Cc1ccc(C(=O)O/N=C2\CCSc3ccc(C)cc32)cc1	-1	-89	37*	0	2	1
Oc1ccccc1C=NNc1nc2ccccc2s1	-15	1	0	3	.	.
CCOc1ccc(C(=O)COC(=O)c2cccc(-n3cnnn3)c2)cc1	11	4	0	-2	.	.
CN(CC(=O)Nc1ccccc1Br)C(=O)CN1CCN(Cc2cccc(Cl)c2)CC1	2	3	-1	0	.	.
CC(=O)c1cccc(NC(=O)N2CCCCCC2)c1	4	-36	2	-1	.	.
CC(=O)c1cccc(NC(=O)COc2ccccc2)c1	4	-36	15*	-1	5	13
COc1ccccc1N1CCN(C(=O)C2CCN(C(=O)c3cccc(Cl)c3)CC2)CC1	5	-3	1	-1	.	.
O=C(CCS(=O)(=O)c1ccc(Cl)cc1)Nc1nc(-c2ccncc2)cs1	0	-7	1	0	.	.
CC1CCCCN1Cc1c(C#N)c2ccccc2n1C (configuration not stated)	-21	-57	21*	4	3	2
Cc1ccc(N2C(=O)c3ccccc3C2=O)nc1	16	3	-1	-3	.	.
COc1ccc(-c2nn(-c3ccccc3)cc2C(=O)NC2CC2)cc1	16	13	-5	-4	.	.
COc1ccc2ccccc2c1CNC(C)c1ccccc1 (configuration not stated)	14	-6	2	-3	.	.
